D3 ag: D3 dopamine receptor (human) agonism. AID 652048. max activation, %. 0.58% of 410,000 active. D3R DiscoveRx beta-arrestin cells, luminescence, 90 min. P35462; in the data active = max activation above about 30%
Target sequence (P35462 whole entry, looked up): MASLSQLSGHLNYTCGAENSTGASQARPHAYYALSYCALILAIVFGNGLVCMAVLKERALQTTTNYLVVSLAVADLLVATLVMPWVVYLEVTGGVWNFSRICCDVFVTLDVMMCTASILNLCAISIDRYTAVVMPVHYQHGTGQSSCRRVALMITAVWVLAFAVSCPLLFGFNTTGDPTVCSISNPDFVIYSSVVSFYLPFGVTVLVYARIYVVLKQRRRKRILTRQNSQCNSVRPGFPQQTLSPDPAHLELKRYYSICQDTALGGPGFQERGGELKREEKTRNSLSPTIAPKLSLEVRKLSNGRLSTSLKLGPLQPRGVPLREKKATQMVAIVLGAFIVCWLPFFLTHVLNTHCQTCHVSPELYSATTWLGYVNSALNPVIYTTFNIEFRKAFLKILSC
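Cells at 1500/well, incubated overnight, then treated with pinned compounds (dopamine as control) for 90 min at 37 degrees C. DiscoveRx reagent added for 30 - 60 minutes at room temperature; luminescence read.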
D1 ag: human D1 receptor agonism. HEK293 T-REx D1 cells, calcium flux, agonist mode. 1% of 360,000 active. activation, % at 2 µM. AID 504660. P21728; in the data active = activation above about 30%
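Tetracycline-induced HEK293 TREx D1 cells, force-coupled to calcium signalling, were dye-loaded with a no-wash calcium kit. Compound was pin-added after a 10 s baseline. Fluorescence was read kinetically at 1 cycle/s for 180 s, with calcium rises flagged as agonism.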
D1 PAM: human D1 dopamine receptor positive modulation; P21728; HEK293 TREx D1 cells, calcium flux, dopamine EC20 potentiation; potentiation, % at 10 µM; 0.036% of 360,000 active; AID 504651; in the data active = potentiation above about 30%
DRD3 antagonist: antagonists of human D3 dopamine receptor; P35462; D3R cells, DiscoveRx beta-arrestin luminescence, antagonist mode; stronger effect = lower value; max response, negative = inhibition, %; 2.5% of 360,000 active; AID 652054; in the data active = max response below about -50%; inconclusive = no clear call, values can overlap the other calls
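Cells expressing the human receptor were seeded at 1500 cells/well, incubated overnight at 37 degrees C in 5% CO2, then exposed to library compounds with dopamine controls for 90 minutes at 37 degrees C before luminescent detection.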
D1 antag: antagonists of human D1 dopamine receptor. activity change, negative = inhibition, % at 10 µM. HEK293 TREx D1 cells, calcium flux, dopamine EC80; stronger effect = lower value. P21728. 3.2% of 360,000 active; in the data active = activity change below about -30%
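Calcium flux readout: force-coupled, inducible Hek293 Trex D1 line, cells induced overnight at 30 C with tetracycline, dye-loaded 30–90 min at RT. Antagonism scored against EC80 dopamine challenge given 180 s after compound.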
Large screens that a line does not name were inactive. A selection: hits, their analogues and other compounds. The true share with any hit is near 6%.

Cc1csc2cc(-c3cccc([N+](=O)[O-])c3)c(-c3cccc([N+](=O)[O-])c3)c[n+]12	DRD3 antagonist -60.6
CC(Oc1ccc(S(=O)(=O)N2CCCC2)cc1[N+](=O)[O-])C(=O)NC1(C#N)CCCCC1 (configuration not stated)	none
CC1(CCC(=O)N2CCCC(N3CCN(c4cccc(C(F)(F)F)c4)CC3)C2)CC1 (configuration not stated)	DRD3 antagonist -66
CC(=O)c1ccc(N2CCN(C(=O)Nc3ccc(Cl)cc3)CC2)cc1	D1 antag -51
Cc1ccc(S(=O)(=O)N(C)c2ccc(C(=O)NCC(c3ccccc3)N3CCCC3)cc2)cc1 (configuration not stated)	DRD3 antagonist -64.3 (no result: D1 ag, D1 PAM, D1 antag)
O=C(NCCc1ccccc1)/C(=C\c1ccc([N+](=O)[O-])cc1)NC(=O)c1ccco1	D1 antag -38
Cn1c(-c2c(N)n(CCc3ccccc3)c3nc4ccccc4nc23)nc2ccccc21	D3 ag 46, D1 ag 77
COc1ccccc1N1CCN(Cc2cc(Br)c(O)c3ncccc23)CC1	DRD3 antagonist -84 (no result: D1 PAM)
O=C(COc1ccc2c(c1)OCO2)Nc1cccc(F)c1	D1 antag -44 (no result: D1 PAM)
Cc1ncc(CN2CCCCC2C(=O)Nc2ccc(Oc3ccccc3)nc2)cn1 (configuration not stated)	none
COc1cccc(-c2cc(C(F)(F)F)nc(NCCc3ccc(OC)c(OC)c3)n2)c1	D1 antag -53 (no result: DRD3 antagonist)
CCCNC(=O)c1cc(C2CCCCN2S(C)(=O)=O)on1 (configuration not stated)	DRD3 antagonist -91 (no result: D1 ag, D1 PAM, D1 antag)
COC(=O)c1c(NC(=O)c2ccco2)sc2c1C(C(=O)OC)CC2 (configuration not stated)	DRD3 antagonist -50
CCOC(=O)c1ccc(N=c2sc(C(=O)OC)cc(=O)n2Cc2ccco2)cc1	DRD3 antagonist inconclusive
Cc1cc(C)cc(NC(=O)Cn2nnc(C(=O)NCc3ccc4c(c3)OCO4)c2N)c1	D1 antag -31.8
COc1ccc(-c2noc(-c3nnn(-c4cc(C)ccc4C)c3N)n2)cc1	none (no result: DRD3 antagonist)
COc1ccc(-c2nc(CS(=O)(=O)CC(=O)NCCCN3CCN(C)CC3)c(C)o2)cc1	D1 antag -38
O=S(=O)(c1ccc2c(c1)OCCO2)N1CCN(S(=O)(=O)c2ccc(Br)cc2F)CC1	none (no result: D3 ag, DRD3 antagonist)
CCc1nc(SCC(=O)c2ccccc2)c2ccccc2n1	none
Cc1ccc(C(=O)/C=C/c2cn(CC(O)CN3CCCCCC3)c3ccccc23)cc1 (configuration not stated)	D1 ag 59 (no result: DRD3 antagonist)
COc1ccc(S(=O)(=O)Nc2ccc3c(c2)C(=O)N([C@H](C)CO)C[C@H](C)[C@@H](CN(C)C(=O)Nc2ccc(C(F)(F)F)cc2)OCCCC[C@H](C)O3)cc1	none (no result: D1 ag, D1 PAM, D1 antag)
O=C(NCc1ccccc1)C(c1ccccc1)n1c(C2CC2)nc2ccccc21 (configuration not stated)	none (no result: D1 ag, D1 PAM, D1 antag)
CCCSc1n[nH]c(NC(C)=O)n1	none
O=C(NC(NC(=S)Nc1c(Cl)cccc1Cl)C(Cl)(Cl)Cl)OCc1ccccc1 (configuration not stated)	DRD3 antagonist -69
CCCc1nc2ccc(Br)cn2c1Cc1cccc(Cl)c1	none (no result: D1 ag, D1 PAM, D1 antag)
CCCCCCOc1ccc(NC(=O)CC2C(=O)N(CC)C(=S)N2Cc2ccco2)cc1 (configuration not stated)	D1 antag -40.3
Cc1coc2c(C)c3oc(=O)c(CCC(=O)N4C[C@H]5C[C@@H](C4)c4cccc(=O)n4C5)c(C)c3cc12	D3 ag 35
O=c1c2ccccc2nc(-c2ccco2)n1CCc1ccc(O)cc1	D1 antag -41
CCOC(=O)c1ccc(NC(=O)c2cc3ccccc3o2)cc1	none
COc1ccc(OC)c(-n2c(C)ccc2-c2ccc(S(C)(=O)=O)cc2)c1	D1 antag -68.5
COc1ccc(NC(=O)CSc2n[nH]c(N)n2)c([N+](=O)[O-])c1	DRD3 antagonist -92
O=C(O)c1cc(N/N=C/c2cccnc2)ccc1Cl	D1 antag -33
CCOC(=O)c1c(SCCN2CCCCC2)n(-c2ccccc2)c(=S)n(-c2ccccc2)c1=O	none (no result: D1 ag, D1 PAM, D1 antag)
COCCN(C(=O)COC(=O)C1=COCCO1)c1c(N)n(Cc2ccccc2)c(=O)[nH]c1=O	D1 antag -61
CCOC(=O)c1c(NC(=O)CSc2nnc(N)s2)sc(C)c1-c1ccc(C)cc1	D3 ag 43
O=S(=O)(NCc1ccc2c(c1)OCO2)c1cccc2cccnc12	D1 antag -52
NC(=O)CCN1CCCCC1	none
O=C(O)c1ccccc1C(=O)c1ccc(Br)s1	D1 antag -34
COc1ccc(C(=O)Nc2cc(-c3nc4ccccc4s3)ccc2OC)cc1	none (no result: DRD3 antagonist)
COCCn1c(N)c(C#N)c2nc3ccccc3nc21	none
CC1CCCN(CCCNC(=O)c2ccc3c(c2)N(Cc2ccc(F)cc2)C(=O)c2ccccc2S3=O)C1 (configuration not stated)	D1 ag 39, DRD3 antagonist -82
C=CCn1c(SCc2c(C)noc2C)nc2ccccc2c1=O	none
CCn1ncc(S(=O)(=O)Nc2cc(Cl)ccc2C)c1C	none
CCN1C(=O)c2ccccc2S(=O)c2ccc(C(=O)NCCN(CC(C)C)CC(C)C)cc21 (configuration not stated)	DRD3 antagonist -65
CCCN(CCC)CCNC(=O)c1nn(C)c2c1CS(=O)(=O)c1ccccc1-2	none (no result: DRD3 antagonist)
Cc1ccc(-c2nn(-c3cccc(F)c3)cc2CN(Cc2nccn2C)C(C)C)o1	none
Cc1ccc2ccc(C3C(=O)c4ccccc4C3=O)nc2c1	DRD3 antagonist -64 (no result: D1 ag, D1 PAM, D1 antag)
COc1cc(OC)cc(C2=Cc3ccccc3C(CC(=O)c3ccco3)N2c2ccc(-c3ccc(C(N)=O)cc3)cc2)c1 (configuration not stated)	none (no result: D1 ag, D1 PAM, D1 antag)
N#C/C(=C/c1ccc(Cl)cc1)c1nc(-c2ccc(Br)cc2)cs1	none (no result: DRD3 antagonist)
CC1=C(C(=O)N(C)C)CC(CC(=O)NCCCCc2ccccc2)C(=O)N1Cc1ccc(C(C)(C)C)cc1 (configuration not stated)	none (no result: D1 ag, D1 PAM, D1 antag)
COc1cccc(CNC(=O)c2c(C)nn(-c3cccc(C)c3)c2-n2cccc2)c1	none (no result: DRD3 antagonist)
CCSc1nnc2c(n1)OC(c1ccc(OC)c(OC)c1)N(C(C)=O)c1ccccc1-2 (configuration not stated)	D1 antag -30 (no result: DRD3 antagonist)
O=S(=O)(c1ccc(F)cc1)N1CCN(c2nc(-c3ccc(F)cc3)nc3cc(Cl)ccc23)CC1	none (no result: D3 ag, DRD3 antagonist)
COc1ccc(-c2sc3ccccc3c2-c2ccc(OCCN(C)C)cc2)cc1	none (no result: D1 ag, D1 PAM, D1 antag)
CCn1ccc2cc(S(=O)(=O)N3CCCN(C(=O)Nc4ccc(C)c(F)c4)CC3)ccc21	D1 antag -31 (no result: DRD3 antagonist)
Cc1cc(NS(=O)(=O)c2ccccc2)c([N+](=O)[O-])cc1C	DRD3 antagonist -52.4
CC1(C)CC(=O)c2cc(C(=O)Nc3ccc(Br)cc3)c(=O)n(-c3ccc(Cl)cc3)c2C1	D3 ag 52.5 (no result: DRD3 antagonist)
CC(C)C(=O)Nc1cccc(C(=O)Nc2nnc(CC(C)(C)C)s2)c1	none (no result: DRD3 antagonist)
Cc1ccc(N=Cc2nc(-c3ccc(C)cc3)oc2O)cc1	none
CC(NC(=O)c1cc2cc(Br)ccc2oc1=N)c1ccccc1 (configuration not stated)	D1 antag -53
COc1cccc(OCC(O)CN2CCC(CN3C(=O)c4cccc5cccc(c45)C3=O)CC2)c1 (configuration not stated)	DRD3 antagonist -52
C=CC[C@H](CC(=O)NCCO)C(=O)NCCOC(=O)[C@@H](CC=C)Cc1ccc(F)cc1	DRD3 antagonist inconclusive (no result: D1 ag, D1 PAM, D1 antag)
O=C(O)c1cc(NCc2ccccc2)ccc1N1CCOCC1	none
CCN(CC(=O)Nc1ccccc1C(F)(F)F)C(=O)CN1C(=O)NC2(CCCCC2)C1=O	none
O=C(CCN1CCN(c2ccccc2)CC1)c1ccc(Cl)cc1	DRD3 antagonist -70

From PubChem BioAssay
